The record followed here is PubChem BioAssay (Tox21).

Assay [1] can be described thus: qHTS RealTime-Glo MT Cell Viability Assay in HEK293 cells - 0 hour (AID 1224880). Further: top concentration of the series differs between compounds; nearly all actives have a fitted effect of over 45% in size. In outline:
(§1)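 Viable HEK293 cells reduce a cell-permeant prosubstrate; the product diffuses out and is consumed by NanoLuc in the medium to give light. Compounds went in after a 5 h incubation and plates were read over the treatment course.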
(Quantitative high-throughput screening tests each substance at several concentrations.)

Assay [2] can be described thus: A CellTox Green Cytotoxicity Assay to monitor cytotoxicity in HEK293 cells - 32 hour (AID 1224881). Further: nearly all actives have a fitted effect of over 40% in size. In short, it runs like this: (§2)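 Fluorescence intensity, read at 0, 8, 16, 24, 32 and 40 h of compound treatment, reflected dye binding to DNA of dead HEK293 cells; compounds (23 nL, DMSO) were added 5 h after plating cells with reagent.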
Assay [3] in a line: A CellTox Green Cytotoxicity Assay to monitor cytotoxicity in HepG2 cells - 0 hour (AID 1224882). Further: nearly all actives have a fitted effect of over 35% in size. In outline: (§3)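 Using 1536-well format, dye-containing HepG2 suspension was seeded, allowed 5 h at 37 C/5% CO2, dosed by pintool with compounds, positive and negative controls, and imaged for fluorescence across 40 h.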
Assay [4] in a line: A CellTox Green Cytotoxicity Assay to monitor cytotoxicity in HepG2 cells - 32 hour (AID 1224883). Further: nearly all actives have a fitted effect of over 50% in size. In outline: as §3
A short description of assay [5]: A CellTox Green Cytotoxicity Assay to monitor cytotoxicity in HEK293 cells - 8 hour (AID 1224884). Further: nearly all actives have a fitted effect of over 35% in size. In outline:
as §2

Assay [6] in a line: qHTS RealTime-Glo MT Cell Viability Assay in HepG2 cells - 16 hour (AID 1224885). Further: nearly all actives have a fitted effect of over 50% in size. In short, it runs like this:
(§4)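 Real-time, nonlytic viability: 600 HepG2 cells/well mixed with NanoLuc enzyme plus prosubstrate; 5 h settle, compound (DMSO) added by pintool; luminescence monitored over 40 h at 37 C.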

The nature of assay [7]: qHTS RealTime-Glo MT Cell Viability Assay in HEK293 cells - 24 hour (AID 1224886). Further: top concentration of the series differs between compounds; nearly all actives have a fitted effect of over 50% in size. In outline: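 Cells + reagent dispensed (600 cells/well, HEK293) → 5 h at 37 C/5% CO2 → 23 nL compound in DMSO pinned → 40 h at 37 C → luminescence read at 0, 8, 16, 24, 32, 40 h.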
A short description of assay [8]: qHTS RealTime-Glo MT Cell Viability Assay in HEK293 cells - 8 hour (AID 1224887). Further: top concentration of the series differs between compounds; nearly all actives have a fitted effect of over 50% in size. In short, it runs like this: as §1
Assay [9] is described as follows: A CellTox Green Cytotoxicity Assay to monitor cytotoxicity in HEK293 cells - 16 hour (AID 1224888). Further: nearly all actives have a fitted effect of over 35% in size. In outline:
as §2

A short description of assay [10]: qHTS RealTime-Glo MT Cell Viability Assay in HepG2 cells - 0 hour (AID 1224889). Further: nearly all actives have a fitted effect of over 50% in size. In short, it runs like this:
as §4

Assay [11] is described as follows: A CellTox Green Cytotoxicity Assay to monitor cytotoxicity in HepG2 cells - 8 hour (AID 1224890). Further: nearly all actives have a fitted effect of over 45% in size. In short, it runs like this: as §3
A short description of assay [12]: qHTS assay to identify small molecule antagonists of the estrogen receptor alpha (ER-alpha) signaling pathway using the BG1 cell line in the presence of 0.1 nM 17-beta-estradiol - cell viability counter screen (AID 1259241). Further: nearly all actives have a fitted effect of over 40% in size. In short, it runs like this:
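The cell line endogenously expresses full-length ER-alpha and carries four EREs driving luciferase. Cells are cultured 5 days hormone-free, treated 22 hr with compounds and 0.1 nM estradiol, then viability is read by fluorescence.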

The nature of assay [13]: qHTS assay to identify small molecule antagonists of the androgen receptor (AR) signaling pathway using the MDA cell line in the presence of 0.5 nM R1881 - cell viability counter screen (AID 1259242). Further: nearly all actives have a fitted effect of over 45% in size. In short, it runs like this: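 Viability of MDA-kb2 cells was multiplexed with the luciferase AR readout; after 16 hr with compounds and R1881 at 0.5 nM final, CellTiter-Fluor fluorescence was recorded.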

Assay [14] addresses Androgen receptor (Homo sapiens) (UniProt P10275). Kind of assay: qHTS assay to identify small molecule antagonists of the androgen receptor (AR) signaling pathway using the MDA cell line in the presence of 0.5 nM R1881 (AID 1259243). Further: nearly all actives have a fitted effect of over 50% in size. In outline: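 Reporter cells cultured without CO2 receive test chemicals, then 0.5 nM R1881 final; after 16 hr at 37C, ONE-Glo is added and light output recorded.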

Assay [15] is described as follows: qHTS assay to identify small molecule phospholipidosis (PLD) inducers (AID 1259344; active means well fitted curve in the direction sought with a large enough effect; an effect the other way counts as inactive or inconclusive). In short, it runs like this: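 HepG2 cells grown on collagen I take up LipidTOX Red while exposed to compound for 24 h; after fixation they are imaged at 20x and pit metrics are extracted.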
Assay [16] in a line: qHTS assay to identify small molecule HDAC inhibitors (AID 1259364).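 Further: wild-type HCT-116 cells with endogenous class I/II HDAC activity; top concentration of the series differs between compounds; nearly all actives have a fitted effect of over 45% in size.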 In short, it runs like this:
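Read-out: luminescence of HDAC-Glo I/II reagent, 30 min RT, reflecting class I/II deacetylase activity in whole HCT-116 cells pre-exposed 2 h to DMSO-dissolved compounds.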

The nature of assay [17]: qHTS assay to identify small molecule HDAC inhibitors - cell viability counter screen (AID 1259365). In outline: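 Viability readout: CellTiter-Glo luminescence. Wild-type HCT-116 cells, 2hr compound treatment following overnight attachment at 37 C.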
Assay [18] can be described thus: qHTS assay to identify small molecule agonists of the sonic hedgehog signaling (Shh) pathway - cell viability counter screen (AID 1259366). Further: nearly all actives have a fitted effect of over 50% in size. Further: potency means the concentration at half of the fitted maximal effect. In outline: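 Viability measured fluorometrically (CellTiter-Fluor, 1hr, 37C) in 3T3 Gli1-Luc reporter cells after 23hr compound exposure within a 24hr incubation at 37C/5% CO2.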
The nature of assay [19]: qHTS assay to identify small molecule antagonists of the sonic hedgehog signaling (Shh) pathway - cell viability counter screen (AID 1259367). Further: nearly all actives have a fitted effect of over 55% in size. Further: potency means the concentration at half of the fitted maximal effect. In short, it runs like this: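 After a 4 hr settling period, 3T3 Gli1-Luc cells were treated with DMSO-dissolved chemicals and conditioned medium, kept 24 hr at 37C in 5% CO2, and assayed for viability by CellTiter-Fluor fluorescence following 1 hr reagent incubation.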

The target in assay [20] is Estrogen receptor (Homo sapiens) (UniProt P03372). Kind of assay: qHTS assay to identify small molecule antagonists of the estrogen receptor alpha (ER-alpha) signaling pathway using the BG1 cell line in the presence of 0.1 nM 17-beta-estradiol (AID 1259244). Further: nearly all actives have a fitted effect of over 50% in size. In short, it runs like this: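 Estradiol at 0.1 nM (final) stimulates the endogenous ER-alpha of VM7Luc4E2 cells carrying an ERE-driven luciferase; compounds are co-incubated 22 h at 37C and luciferase output quantified by luminescence.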
Sequence of Estrogen receptor (Homo sapiens) (P03372 whole entry, looked up): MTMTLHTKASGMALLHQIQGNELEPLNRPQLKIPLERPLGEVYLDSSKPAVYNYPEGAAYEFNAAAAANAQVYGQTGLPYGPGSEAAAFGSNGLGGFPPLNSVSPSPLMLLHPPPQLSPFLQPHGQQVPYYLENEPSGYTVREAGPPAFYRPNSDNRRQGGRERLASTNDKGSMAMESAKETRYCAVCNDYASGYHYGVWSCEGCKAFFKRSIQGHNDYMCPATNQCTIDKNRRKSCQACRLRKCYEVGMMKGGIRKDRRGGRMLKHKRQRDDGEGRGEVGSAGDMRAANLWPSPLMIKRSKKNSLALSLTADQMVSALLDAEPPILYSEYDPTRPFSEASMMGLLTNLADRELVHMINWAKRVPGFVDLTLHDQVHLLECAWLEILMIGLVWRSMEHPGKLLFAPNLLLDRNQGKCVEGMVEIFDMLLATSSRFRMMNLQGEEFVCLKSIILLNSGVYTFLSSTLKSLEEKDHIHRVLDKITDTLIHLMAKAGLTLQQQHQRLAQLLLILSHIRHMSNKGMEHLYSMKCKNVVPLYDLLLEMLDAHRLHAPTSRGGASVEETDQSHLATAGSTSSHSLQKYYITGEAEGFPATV

Values without a mark were called inactive. Records with an inconclusive call do not appear. The source made the active and inactive calls. Unless noted, the call rests on the fitted dose curve; in most records, active means well fitted curve in the direction sought with a large enough effect in the repeat runs; inconclusive means weak or mixed curves; inactive means no such curve, though single readings can be large; an effect the other way counts as inactive or inconclusive.
On the % scale 0 is the no-effect control and ±100 the full control effect.

Sequence of Androgen receptor (Homo sapiens) (P10275 whole entry, looked up): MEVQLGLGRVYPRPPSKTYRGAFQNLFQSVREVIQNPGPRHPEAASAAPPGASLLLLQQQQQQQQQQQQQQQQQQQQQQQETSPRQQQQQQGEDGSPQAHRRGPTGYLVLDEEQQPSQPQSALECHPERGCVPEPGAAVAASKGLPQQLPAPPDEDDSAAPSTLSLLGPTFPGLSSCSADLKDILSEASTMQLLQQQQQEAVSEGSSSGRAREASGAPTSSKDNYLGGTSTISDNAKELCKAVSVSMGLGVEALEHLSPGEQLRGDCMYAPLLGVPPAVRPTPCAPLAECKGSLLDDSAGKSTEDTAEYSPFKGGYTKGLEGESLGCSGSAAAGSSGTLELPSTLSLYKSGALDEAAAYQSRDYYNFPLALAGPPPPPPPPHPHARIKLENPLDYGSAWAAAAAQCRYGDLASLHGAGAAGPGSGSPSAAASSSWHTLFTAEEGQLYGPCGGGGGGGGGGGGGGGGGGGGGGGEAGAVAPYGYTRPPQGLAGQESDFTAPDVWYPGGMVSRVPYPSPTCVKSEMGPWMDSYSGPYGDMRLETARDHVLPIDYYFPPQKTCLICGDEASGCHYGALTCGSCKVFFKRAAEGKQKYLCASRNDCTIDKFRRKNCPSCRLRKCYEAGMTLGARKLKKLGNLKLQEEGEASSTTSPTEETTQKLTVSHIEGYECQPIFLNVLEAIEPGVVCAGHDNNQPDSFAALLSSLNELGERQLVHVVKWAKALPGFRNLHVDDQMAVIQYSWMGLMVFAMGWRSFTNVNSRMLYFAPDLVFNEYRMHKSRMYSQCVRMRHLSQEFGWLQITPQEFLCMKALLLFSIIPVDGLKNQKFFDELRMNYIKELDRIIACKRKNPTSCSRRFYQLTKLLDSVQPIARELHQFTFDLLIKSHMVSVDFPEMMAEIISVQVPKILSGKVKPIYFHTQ

Consider `Cc1ccc2c(Cl)cc(Cl)c(O)c2n1`, for which the Potency entry in [1], in assay [2], in assay [3], in [4], in assay [5] and in assay [7] was “inactive” each time. The Potency result in assay [8], in assay [9], in [10], in assay [11], in assay [12] and in assay [13] was “inactive” each time. Further, the Potency result in [14], in assay [16], in assay [18] and in assay [19] was “inactive” in each case. The call in assay [6] and in [17] was inactive. Also, the PLD induction in assay [15] is 0.648% [at 1.53 µM].

For `Nc1cccc2c(=O)[nH][nH]c(=O)c12`, the Potency result in assay [1], in assay [2], in assay [3], in [4], in [5] and in [7] was “inactive” each time. The Potency entry in [8], in [9], in [10], in [11], in assay [12] and in assay [13] was “inactive” throughout. The Potency entry in [20], in assay [16], in assay [18] and in assay [19] was “inactive” throughout. The compound was called inactive in [6] and in assay [17].

Consider `O=C(OC1C[C@H]2CC[C@@H](C1)[N+]21CCCC1)C(O)(c1ccccc1)c1ccccc1` (stereo partly drawn), for which the Potency result in assay [1], in assay [2], in assay [3], in assay [4], in assay [5] and in assay [7] was “inactive” in each case. Besides, the Potency entry in [8], in [9], in assay [10], in [11], in assay [12] and in assay [13] was “inactive” each time. The Potency entry in assay [14], in assay [15], in [16] and in [18] was “inactive” throughout. For the same compound, the outcome in assay [6] and in [17] was inactive.

Consider `COC(=O)c1cc(Cl)ccc1[N+](=O)[O-]`, for which the Potency result in assay [1], in assay [2], in assay [3], in assay [4], in assay [5] and in [7] was “inactive” each time. Besides, the Potency entry in [8], in assay [9], in [10], in assay [11], in assay [12] and in assay [13] was “inactive” each time. The Potency entry in [20], in assay [16] and in assay [18] was “inactive” in each case. In addition, the result in assay [6] and in [17] was inactive.

Consider `CC(C)NC(=O)c1ccccc1N`, for which the Potency entry in [1], in assay [2], in [3], in assay [4], in assay [5] and in [7] was “inactive” in each case. The Potency entry in assay [8], in assay [9], in assay [10], in assay [11], in [12] and in assay [13] was “inactive” in each case. Also, the Potency entry in [20], in assay [16] and in assay [18] was “inactive” throughout. For the same compound, the compound was classed as inactive in assay [6] and in assay [17].

With `CCCCCCCCCCCCCCCCC(=O)O`, the Potency result in [1], in assay [2], in assay [3], in assay [4], in assay [5] and in assay [7] was “inactive” each time. Moreover, the Potency result in assay [8], in [9], in assay [10], in [11], in assay [12] and in [13] was “inactive” each time. Besides, the Potency result in assay [14], in [16], in [18] and in assay [19] was “inactive” each time. Also, the compound was classed as inactive in assay [6] and in [17].

For `O=C(Nc1ccccc1)c1cc([N+](=O)[O-])ccc1Cl`, the Potency entry in assay [1], in assay [2], in assay [3], in assay [4], in assay [5] and in [7] was “inactive” throughout. Moreover, the Potency entry in [8], in assay [9], in [10], in [11], in assay [12] and in assay [13] was “inactive” each time. In addition, the Potency entry in assay [20] and in assay [16] was “inactive” in each case. In addition, the result in assay [6] and in [17] was inactive. The Potency in assay [18] was 61.1 µM (active); in [19], 54.5 µM (active).

In the case of `Cc1ccc(NC=O)c(C)c1`, the Potency entry in assay [1], in assay [2], in assay [3], in assay [4], in assay [5] and in assay [7] was “inactive” each time. Moreover, the Potency entry in assay [8], in assay [9], in [10], in [11], in assay [12] and in assay [13] was “inactive” in each case. The Potency entry in assay [20], in assay [16], in assay [18] and in [19] was “inactive” in each case. Further, the compound was classed as inactive in assay [6] and in [17].
